Screening results deposited in PubChem by several laboratories.
phage Ecoli inh: E. coli growth loss with phage present; growth absorbance; inhibition, % at 11.9 µM; hit rate 0.26% among 360,000; in the data active means inhibition above about 11%
E coli growth-1: inhibitors of Escherichia coli growth; hit rate 0.21% among 330,000; OD600, 23 h; active compounds read low; OD600 absorbance (test concentration not listed); AID 1053175;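 active means OD600 absorbance below the run mean of sample wells minus 3.6 SD, in any replicate, cut at about 0.56 in these data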
E coli growth-2: bacterial growth inhibition, counter-screen for AddAB inhibitors | E. coli V3065 growth, OD600 absorbance, 18 h | inhibition, % at 11.9 µM | hit rate 0.27% among 330,000 | AID 449728;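 active means inhibition above the campaign's mean inhibition across all tested compounds plus 3 SD, cut at about 9.9% in these data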;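 further: uninfected addAB+ strain grown without phage in ampicillin broth; 0% = DMSO wells and 100% = ciprofloxacin 0.95 µg/ml wells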
Tat transport: E. coli Tat transport inhibition | AID 488895 | hit rate 0.036% among 340,000 | inhibition, % at 10 µM | E. coli MC4100 TorA-mCherry Tat export, fluorescence;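 active means mean replicate inhibition at least 50% and at least half of replicates individually reaching 50%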;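 further: exported cargo escapes ClpAP degradation while cytoplasmic cargo is degraded and loses fluorescence; 0% = median of neutral control wells and 100% = median of NaSCN control wells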
PfHsp90 yeast 2: reduces growth (ATP signal) of yeast expressing P. falciparum Hsp90 | S. cerevisiae expressing PfHsp90, BacTiter-Glo ATP, 48 h; yeast lacking PDR1 and PDR3 efflux regulators | inhibition, % at 9.4 µM | hit rate 0.32% among 310,000;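 active means every replicate shows inhibition above about 80%, whatever the replicate mean, limit read from the data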;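 further: 0% = DMSO neutral controls and 100% = 20 µM radicicol positive controls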
AddAB inh: less growth of phage-infected E. coli with AddAB | E. coli expressing H. pylori AddAB, absorbance growth | inhibition, % at 11.9 µM | hit rate 0.29% among 330,000; in the data active means inhibition above about 12%;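 further: 0% = vehicle wells of infected cells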
RecBCD conf: growth loss of phage-infected V66 E. coli, RecBCD confirmation screen. shares compounds with phage Ecoli inh. E. coli V66 + T4 2- phage, growth OD. inhibition, % at 11.9 µM. hit rate 45% among 890. AID 651982;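 active means mean inhibition over triplicates exceeding the hit threshold derived in the original primary screen, cut at about 11% in these data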
Ecoli viability: counter-screen for RecBCD inhibitors: inhibitors of bacterial viability; hit rate 29% among 890; shares compounds with phage Ecoli inh; E. coli viability, absorbance (OD) growth; inhibition, % at 11.9 µM; in the data active means inhibition above about 20%;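 further: E. coli strain V66 grown with compound alone and no phage infection; 0% = bacteria with DMSO vehicle only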
AddAB phage OD: growth loss of phage-infected AddAB E. coli, RecBCD counter-screen | shares compounds with phage Ecoli inh | E. coli expressing H. pylori AddAB + T4 phage, OD growth; gene 2 mutant T4, recBCD-deleted host | inhibition, % at 11.9 µM | hit rate 45% among 890 | AID 651984;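 active means mean inhibition above the solvent-only control wells' mean plus 3 SD, cut at about 22% in these data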;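 further: higher means less bacterial growth from phage killing when AddAB is blocked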
* marks the source's active call; other numbers are inactive results; . = not tested or not shown. An excerpt weighted towards active compounds, which were near 0.69% of everything screened.

SMILES	phage Ecoli inh	E coli growth-1	E coli growth-2	Tat transport	PfHsp90 yeast 2	AddAB inh	RecBCD conf	Ecoli viability	AddAB phage OD
COc1ccc(N(CC(=O)Nc2cccc(C)c2C)S(=O)(=O)c2c(C)[nH]c(=O)[nH]c2=O)cc1	100*	0.69	0	6	2	1	-5	-4	-3
Cc1cccc2c1NC(=O)/C2=C\C(=O)c1cccs1	3	0.68	2	0	-28	2	.	.	.
Nc1nc(=O)n(C2CCC(CO)O2)cc1F (configuration not stated)	11*	.	.	.	.	.	10	5	31*
C=CCn1c(=O)c(C(=O)NCCc2ccccc2)c(O)c2ccccc21	13*	0.65	13*	7	-18	10	6	10	8
O=C(NN=Cc1ccc(Cl)c([N+](=O)[O-])c1)c1cnccn1	.	0.64	.	.	.	.	.	.	.
CN(C)CCNc1cccc2sc3ccc(O)cc3c(=O)c12	13*	.	.	.	.	.	-3	-3	3
COc1cccc(N=Nc2ccc(O)c3ncccc23)c1	13*	.	7	-14	102*	8	5	7	11
Nc1nonc1-n1nnc(C(=O)N/N=C/c2cc(Br)ccc2O)c1CNc1ccccc1	12*	.	0	-4	40	5	8	10	11
CCN(CC)C(=S)SCC(=O)c1ccccc1	0	0.72	1	-1	-8	4	.	.	.
Cc1ccc(S(=O)(=O)Nc2cc(C)on2)cc1	1	0.69	-1	-1	8	2	.	.	.
O=[N+]([O-])c1cccc(-c2cc3ccccc3[nH]2)c1	-1	0.68	-2	-3	13	1	.	.	.
COc1ccc(C(NC(C)=O)c2cc(Cl)c3cccnc3c2O)cc1 (configuration not stated)	14*	0.68	20*	-5	-103	10	6	9	16
O=[N+]([O-])c1cc(Cl)c(O)c2ncccc12	44*	0.068*	.	-1	98*	.	53*	55*	46*
COc1ccc(CCNC(=O)CC(NC(=O)c2ccccc2Cl)c2ccccc2)cc1 (configuration not stated)	2	0.71	-1	0	-6	0	.	.	.
CCCC(=O)NC(c1ccc(OC)c(OC)c1)c1cc(Cl)c2cccnc2c1O (configuration not stated)	14*	0.66	11*	-5	100*	8	10	13	19
O=[N+]([O-])c1cc([N+](=O)[O-])c2cccnc2c1Oc1ccccc1O	1	0.69	-10	2	-35	5	.	.	.
FC(F)(F)c1ccc(C2C3CN(Cc4ccc(-c5ccccc5)cc4)C(c4ccccc4)C34CC2(c2ccccc2)C4)cc1 (configuration not stated)	.	0.71	.	.	.	.	.	.	.
O=C(CNS(=O)(=O)c1ccc(Br)s1)NCc1ccc(F)cc1	2	0.67	-1	-1	-5	1	.	.	.
CC(=O)c1ccc(NC(=O)c2ccc([N+](=O)[O-])o2)cc1	17*	0.47*	.	1	3	.	11*	14	66*
CS(=O)(=O)n1nc(-c2ccc(Cl)cc2)nc1N	2	0.67	-2	4	-14	-1	.	.	.
O=S(=O)(Nc1ncccn1)c1ccc(NC(=S)Nc2ccccc2Cl)cc1	11*	.	3	-10	-29	7	0	-2	6
O=C1c2ccccc2NC(c2ccc(-c3cccc(F)c3)o2)N1O (configuration not stated)	12*	0.66	9	3	.	9	3	4	4
Oc1ccc(C=NNC2=NCCCCC2)cc1	.	0.7	.	.	.	.	.	.	.
Oc1cccc2ccc(Nc3ccccn3)nc12	12*	0.62	18*	-15	.	12	6	9	5
CN(C)c1ccnc(-n2cccc2C=NOCc2ccccc2)c1C#N	.	0.76	.	.	.	.	.	.	.
